Data from PubChem BioAssay (EPA / NIEHS).
Records with an inconclusive call do not appear. Activity calls are given as the source filed them. How the source made its calls, unless noted: active means hit-call score of the fitted dose curve at least 0.9, where 1 is the maximum; inactive means score below 0.9.

How the values were obtained:
[1] = read-out: NAD(P)H dehydrogenase [quinone] 1 (NQO1), NQO1 (gene 1728); experiment: LTEA_HepaRG_NQO1: Life Technologies and Expression Analysis (LTEA) Assay for NAD(P)H dehydrogenase [quinone] 1 (NQO1) using HepaRG (AID 2283526); conditions: mRNA level, 48 h; actives raise or lower the signal
Procedure, shortened: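 HepaRG, 48 h post-plating → serum-free induction medium → test chemical 48 h (duplicate, 100 uM top, half-log x8, 0.5% DMSO) → RNA isolation → qRT-PCR, ACTB/GAPDH/POLR2A normalization; bidirectional curve fit vs DMSO baseline.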

[2] = read-out: Nuclear factor erythroid 2-related factor 2 (Homo sapiens) (UniProt Q16236); experiment: LTEA_HepaRG_NFE2L2: Life Technologies and Expression Analysis (LTEA) Assay for Nuclear factor erythroid 2-related factor 2 (NFE2L2) Transcription Factor using HepaRG (AID 2283527); conditions: mRNA level, 48 h; actives raise or lower the signal
Procedure, shortened: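 Differentiated human HepaRG cells in serum-free induction medium were exposed for 48 h to eight concentrations (top 100 uM, half-log dilutions, 0.5% DMSO), in duplicate. NFE2L2 mRNA was quantified by TaqMan qRT-PCR, normalized to ACTB, GAPDH and POLR2A, with bidirectional fitting versus DMSO.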

[3] = read-out: succinate dehydrogenase complex iron sulfur subunit B (SDHB), SDHB (gene 6390); experiment: LTEA_HepaRG_SDHB: Life Technologies and Expression Analysis (LTEA) Assay for succinate dehydrogenase complex iron sulfur subunit B (SDHB) using HepaRG (AID 2283528); conditions: mRNA level, 48 h; actives raise or lower the signal
Procedure, shortened: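 A human HepaRG culture in serum-free induction medium received test chemicals for 48 h over an eight-point range capped at 100 uM. SDHB expression change was quantified by qRT-PCR.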

[4] = read-out: Signal transducer and activator of transcription 3 (Homo sapiens) (UniProt P40763); experiment: LTEA_HepaRG_STAT3: Life Technologies and Expression Analysis (LTEA) Assay for Signal transducer and activator of transcription (STAT3) using HepaRG (AID 2283529); conditions: mRNA level, 48 h; actives raise or lower the signal
Procedure, shortened: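 Differentiated human HepaRG cells in serum-free induction medium were exposed in duplicate for 48 h to eight half-log concentrations up to 100 uM in 0.5% DMSO. STAT3 mRNA was quantified by TaqMan qRT-PCR, normalized to ACTB, GAPDH and POLR2A, and fitted bidirectionally against DMSO.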

[5] = read-out: Transforming Growth Factor (TGFA), TGFA (gene 7039); experiment: LTEA_HepaRG_TGFA: Life Technologies and Expression Analysis (LTEA) Assay for Transforming Growth Factor (TGFA) using HepaRG (AID 2283532); conditions: mRNA level, 48 h; actives raise or lower the signal
Procedure, shortened: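 Differentiated human HepaRG cells, plated 48 h then switched to serum-free induction medium, were exposed in duplicate for 48 h to 8-point half-log series from 100 uM in 0.5% DMSO. TGFA mRNA measured by qRT-PCR, normalized to ACTB/GAPDH/POLR2A, bidirectional fit versus DMSO.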

[6] = read-out: Transforming Growth Factor (TGFB1), TGFB1 (gene 7040); experiment: LTEA_HepaRG_TGFB1: Life Technologies and Expression Analysis (LTEA) Assay for Transforming Growth Factor (TGFB1) Transporter using HepaRG (AID 2283533); conditions: mRNA level, 48 h; actives raise or lower the signal
Procedure, shortened: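 Differentiated human HepaRG cells in serum-free induction medium were exposed in duplicate for 48 h to eight concentrations (top 100 uM, half-log steps, 0.5% DMSO). TGFB1 mRNA was quantified by qRT-PCR, normalized to ACTB, GAPDH, POLR2A, and fitted bidirectionally against DMSO.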

TIMP1, TIMP1 (gene 7076) = experiment: LTEA_HepaRG_TIMP1: Life Technologies and Expression Analysis (LTEA) Assay for TIMP1 using HepaRG (AID 2283534); conditions: mRNA level, 48 h; actives raise or lower the signal
Procedure, shortened: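 Differentiated human HepaRG cells in serum-free induction medium were exposed 48 h to chemicals (8 half-log concentrations, top 100 uM, 0.5% DMSO). TIMP1 mRNA was quantified by TaqMan qRT-PCR, normalized to ACTB/GAPDH/POLR2A; bidirectional fit versus DMSO.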

[7] = read-out: Tumor necrosis factor receptor 1 (TNFRSF1A), TNFRSF1A (gene 7132); experiment: LTEA_HepaRG_TNFRSF1A: Life Technologies and Expression Analysis (LTEA) Assay for Tumor necrosis factor receptor 1 (TNFRSF1A) using HepaRG (AID 2283535); conditions: mRNA level, 48 h; actives raise or lower the signal
Procedure, shortened: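 Differentiated human HepaRG cells were exposed in duplicate for 48 h in serum-free induction medium to eight concentrations (top 100 uM, half-log steps, 0.5% DMSO). TNFRSF1A mRNA was quantified by qRT-PCR, normalized to ACTB, GAPDH and POLR2A, then fitted bidirectionally against DMSO.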

[8] = read-out: Thyroid Hormone Responsive (THRSP), THRSP (gene 7069); experiment: LTEA_HepaRG_THRSP: Life Technologies and Expression Analysis (LTEA) Assay for Thyroid Hormone Responsive (THRSP) using HepaRG (AID 2283536); conditions: mRNA level, 48 h; actives raise or lower the signal
Procedure, shortened: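 Differentiated human HepaRG cells were exposed in duplicate for 48 h in serum-free induction medium to eight concentrations (top 100 uM, half-log steps, 0.5% DMSO). Expression was quantified by TaqMan qRT-PCR, normalized to ACTB, GAPDH and POLR2A, with bidirectional fitting against DMSO.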

[9] = read-out: Cellular tumor antigen p53 (Homo sapiens) (UniProt P04637); experiment: LTEA_HepaRG_TP53: Life Technologies and Expression Analysis (LTEA) Assay for Tumor Protein P53 (TP53) using HepaRG (AID 2283537); conditions: mRNA level, 48 h; actives raise or lower the signal
Procedure, shortened: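 Gain or loss of TP53 mRNA signal is scored relative to 0.5% DMSO after 48 h chemical treatment of HepaRG liver cells, tested in duplicate at eight half-log concentrations up to 100 uM.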

[10] = read-out: UDP glucuronosyltransferase (UGT1A1), UGT1A1 (gene 54658); experiment: LTEA_HepaRG_UGT1A1: Life Technologies and Expression Analysis (LTEA) Assay for UDP glucuronosyltransferase (UGT1A1) using HepaRG (AID 2283538); conditions: mRNA level, 48 h; actives raise or lower the signal
Procedure, shortened: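 Readout is UGT1A1 transcript level by qRT-PCR, normalized to three housekeeping genes, after 48 h chemical treatment of HepaRG cells. Concentrations ran from 100 uM down in half-log steps with 0.5% DMSO, and gain or loss relative to DMSO was fitted.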

[11] = read-out: UDP glucuronosyltransferase (UGT1A6), UGT1A6 (gene 54578); experiment: LTEA_HepaRG_UGT1A6: Life Technologies and Expression Analysis (LTEA) Assay for UDP glucuronosyltransferase (UGT1A6) using HepaRG (AID 2283539); conditions: mRNA level, 48 h; actives raise or lower the signal
Procedure, shortened: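 Human HepaRG cells were dosed for 48 h in serum-free induction medium with 0.5% DMSO vehicle, eight-point half-log series from 100 uM, in duplicate. UGT1A6 mRNA was measured by qRT-PCR, normalized to ACTB, GAPDH, POLR2A, and fitted bidirectionally against DMSO.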

[12] = read-out: X-box binding protein 1 (XBP1), XBP1 (gene 7494); experiment: LTEA_HepaRG_XBP1: Life Technologies and Expression Analysis (LTEA) Assay for X-box binding protein 1 (XBP1) using HepaRG (AID 2283540); conditions: mRNA level, 48 h; actives raise or lower the signal
Procedure, shortened: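 Differentiated human HepaRG cells in serum-free induction medium were exposed in duplicate for 48 h to eight half-log concentrations up to 100 uM in 0.5% DMSO. XBP1 mRNA was quantified by qRT-PCR, normalised to ACTB, GAPDH and POLR2A, with bidirectional fitting against DMSO.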

[13] = LTEA_HepaRG_LDH_cytotoxicity: Cytotoxicity Assessment in the Life Technologies and Expression Analysis (LTEA) Assay (AID 2283563; active means hit-call score of the fitted dose curve at least 0.9, where 1 is the maximum;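 on AC50: LDH activity released into spent culture medium as a marker of cell death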)
Procedure, shortened: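 Differentiated human HepaRG cells, plated 48 h beforehand, were switched to serum-free induction medium and exposed for 48 h to eight half-log concentrations (top 100 uM) in 0.5% DMSO. LDH was measured in spent medium; activity was fitted relative to DMSO vehicle.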

[14] = target: Cellular tumor antigen p53 (Homo sapiens) (UniProt P04637); experiment: TOX21_p53_BLA_p2_ratio: Tox21 HCT-116 p53 Agonism Beta-lactamase Assay, Ratio, Phase 2 (AID 2283592; active means hit-call score of the fitted dose curve at least 0.9, where 1 is the maximum)
Chain of Cellular tumor antigen p53 (Homo sapiens) (P04637 whole entry, looked up): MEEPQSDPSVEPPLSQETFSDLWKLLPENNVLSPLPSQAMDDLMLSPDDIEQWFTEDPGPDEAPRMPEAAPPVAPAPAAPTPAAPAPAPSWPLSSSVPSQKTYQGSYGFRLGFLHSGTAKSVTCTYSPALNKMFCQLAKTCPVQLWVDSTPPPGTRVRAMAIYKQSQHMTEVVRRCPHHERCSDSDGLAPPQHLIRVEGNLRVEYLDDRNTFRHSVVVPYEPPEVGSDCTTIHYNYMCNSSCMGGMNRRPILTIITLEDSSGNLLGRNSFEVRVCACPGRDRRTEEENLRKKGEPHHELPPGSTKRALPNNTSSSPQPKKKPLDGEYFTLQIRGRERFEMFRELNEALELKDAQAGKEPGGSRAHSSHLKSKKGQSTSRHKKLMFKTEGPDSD
Procedure, shortened: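 HCT116 cells carrying a p53-responsive beta-lactamase reporter were plated, incubated 5 h at 37C, then dosed with compounds in DMSO (217-fold dilution) for 16 h. CCF4-AM substrate was added for 2 h at room temperature; the 460/530 nm emission ratio gave gain-of-signal activity relative to DMSO.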

[15] = read-out: solute carrier (SLCO1B1), SLCO1B1 (gene 10599); experiment: LTEA_HepaRG_SLCO1B1: Life Technologies and Expression Analysis (LTEA) Assay for solute carrier (SLCO1B1) using HepaRG (AID 2283530); conditions: mRNA level, 48 h; actives raise or lower the signal
Procedure, shortened: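 Differentiated human HepaRG cells, plated 48 h, switched to serum-free induction medium and exposed in duplicate for 48 h to 8 half-log concentrations (top 100 uM) in 0.5% DMSO. SLCO1B1 mRNA by TaqMan qRT-PCR, normalized to ACTB/GAPDH/POLR2A.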

[16] = TOX21_p53_BLA_p2_viability: Viability Assessment in the Tox21 HCT-116 p53 Agonism Beta-lactamase Assay, Phase 2 (AID 2283591; active means hit-call score of the fitted dose curve at least 0.9, where 1 is the maximum;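 further: compound exposure lasted 16 h at 37 °C; actives lower the ATP signal meaning cytotoxicity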)
Procedure, shortened: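 HCT-116 p53-bla cells (4000/well) rested 5 h at 37C, then received compounds in DMSO (217-fold dilution) for 16 h at 37C, 5% CO2. After the CCF4 read, CellTiter-Glo was added; ATP luminescence was read after 30 min at room temperature.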

[17] = TOX21_p53_BLA_p3_viability: Viability Assessment in the Tox21 HCT-116 p53 Agonism Beta-lactamase Assay, Phase 3 (AID 2283593; active means hit-call score of the fitted dose curve at least 0.9, where 1 is the maximum;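 further: cells exposed to compound for 16 h before reading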)
Procedure, shortened: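 HCT-116 cells (4000/well) rested 5 h at 37C, then got DMSO compounds by pin tool (217-fold dilution) for 16 h at 37C, 5% CO2. After the bla read, CellTiter-Glo was added and luminescence read at 30 min, room temperature.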

Measured: AC50

Chain of Nuclear factor erythroid 2-related factor 2 (Homo sapiens) (Q16236 whole entry, looked up): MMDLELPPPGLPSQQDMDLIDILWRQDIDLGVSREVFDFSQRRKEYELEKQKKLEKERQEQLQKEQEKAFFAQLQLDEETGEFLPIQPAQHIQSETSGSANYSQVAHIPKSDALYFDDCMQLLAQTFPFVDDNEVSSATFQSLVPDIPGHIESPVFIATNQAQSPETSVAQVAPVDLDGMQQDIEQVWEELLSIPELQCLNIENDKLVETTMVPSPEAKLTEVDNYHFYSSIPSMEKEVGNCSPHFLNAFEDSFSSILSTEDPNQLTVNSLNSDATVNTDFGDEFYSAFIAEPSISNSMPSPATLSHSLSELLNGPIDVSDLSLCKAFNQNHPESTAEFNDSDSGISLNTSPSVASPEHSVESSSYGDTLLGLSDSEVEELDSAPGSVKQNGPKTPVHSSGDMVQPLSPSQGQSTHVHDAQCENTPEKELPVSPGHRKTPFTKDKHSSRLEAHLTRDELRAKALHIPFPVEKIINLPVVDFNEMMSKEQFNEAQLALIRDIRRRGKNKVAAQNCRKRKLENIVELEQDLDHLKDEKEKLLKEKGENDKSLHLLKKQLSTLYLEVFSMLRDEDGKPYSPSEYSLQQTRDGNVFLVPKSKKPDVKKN
Chain of Signal transducer and activator of transcription 3 (Homo sapiens) (P40763 whole entry, looked up): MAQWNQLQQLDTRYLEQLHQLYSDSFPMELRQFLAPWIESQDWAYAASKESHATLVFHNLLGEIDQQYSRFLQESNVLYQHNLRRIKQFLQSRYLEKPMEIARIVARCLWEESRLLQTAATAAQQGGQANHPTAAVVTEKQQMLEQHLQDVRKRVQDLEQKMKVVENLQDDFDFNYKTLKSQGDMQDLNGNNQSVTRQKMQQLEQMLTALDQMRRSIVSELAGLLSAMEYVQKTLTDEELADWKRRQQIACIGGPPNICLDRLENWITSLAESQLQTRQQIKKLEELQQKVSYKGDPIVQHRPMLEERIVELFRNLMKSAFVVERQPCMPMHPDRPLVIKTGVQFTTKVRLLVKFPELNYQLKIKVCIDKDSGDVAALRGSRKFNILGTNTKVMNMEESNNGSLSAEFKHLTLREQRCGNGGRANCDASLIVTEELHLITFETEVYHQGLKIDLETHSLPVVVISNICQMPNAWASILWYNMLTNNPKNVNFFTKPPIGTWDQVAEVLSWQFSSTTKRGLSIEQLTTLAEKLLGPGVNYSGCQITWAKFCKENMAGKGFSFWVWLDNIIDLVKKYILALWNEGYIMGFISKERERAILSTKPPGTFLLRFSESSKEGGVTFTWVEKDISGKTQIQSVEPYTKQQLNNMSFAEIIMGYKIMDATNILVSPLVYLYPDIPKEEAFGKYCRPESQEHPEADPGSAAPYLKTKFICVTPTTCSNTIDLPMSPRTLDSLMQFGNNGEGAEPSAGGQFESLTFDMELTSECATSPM

CC(C)Nc1nc(Cl)nc(NC(C)C)n1
active: [10] 8.13 µM
not listed: [15] | [16] | [17]
inactive: all other assays above

COc1ccc(-c2ccccc2)cc1NNC(=O)OC(C)C
inactive: all assays above

CO/N=C(/C1=NOCCO1)c1ccccc1Oc1ncnc(Oc2ccccc2Cl)c1F
inactive: [1] | [3] | [6] | [7] | [12] | [16] | [17]
active: [2] 50 µM | [4] 6.5 µM | [15] 31.1 µM | [5] 31.2 µM | TIMP1, TIMP1 (gene 7076) 50 µM | [8] 27.1 µM | [9] 27.1 µM | [10] 35.8 µM | [11] 50 µM | [13] 33 µM | [14] 3.05 µM

O=c1n(Cl)c(=O)n(Cl)c(=O)n1Cl
inactive: all assays above
